Experimental data from PubChem BioAssay (NCI).
This is part of a sample that, as a whole, favours compounds with a hit. Of some 83,000 tested, about 20% had one in any assay.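 Values shown are percent growth following 48 h exposure of cells in 96-well plates to a single concentration of compound; below 10 was considered active.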 The source made the active and inactive calls.

Legend:
Test in all cases: NCI-60 one-dose screen, 48 h (100 = growth as untreated, 0 = no growth, -100 = all killed)
Details in all cases: 10 µM unless noted
HCT-15 colon = system: HCT-15 colon
HT29 colon = system: HT29 colon
SNB-75 CNS = system: SNB-75 CNS
SNB-19 CNS = system: SNB-19 CNS
U251 CNS = system: U251 CNS
PC-3 prostate = system: PC-3 prostate
SK-MEL-5 melanoma = system: SK-MEL-5 melanoma
UACC-62 melanoma = system: UACC-62 melanoma
LOX IMVI melanoma = system: LOX IMVI melanoma
SK-MEL-28 melanoma = system: SK-MEL-28 melanoma
SK-MEL-2 melanoma = system: SK-MEL-2 melanoma
EKVX NSCLC = system: EKVX NSCLC
SN12C renal = system: SN12C renal
UO-31 renal = system: UO-31 renal
TK-10 renal = system: TK-10 renal
ACHN renal = system: ACHN renal
CAKI-1 renal = system: CAKI-1 renal
A498 renal = system: A498 renal
CCRF-CEM leukemia = system: CCRF-CEM leukemia
MOLT-4 leukemia = system: MOLT-4 leukemia

Measured: growth

O=C(N/N=C/c1ccc([N+](=O)[O-])o1)c1ccc(O)cc1
active: SK-MEL-5 melanoma 2.57%
inactive: HCT-15 colon 42.9% | HT29 colon 17.1% | SNB-75 CNS 84.7% | SNB-19 CNS 54% | U251 CNS 34% | PC-3 prostate 87.4% | UACC-62 melanoma 47.5% | LOX IMVI melanoma 12.9% | SK-MEL-28 melanoma 77.7% | SK-MEL-2 melanoma 24.1% | EKVX NSCLC 71.2% | SN12C renal 29.4% | UO-31 renal 84.7% | TK-10 renal 125% | ACHN renal 66.5% | CAKI-1 renal 88.3% | A498 renal 112% | CCRF-CEM leukemia 34.6% | MOLT-4 leukemia 48.4%

C/C(=N\NC(=O)CSc1nc2ccccc2c(=O)n1CCc1ccc(S(N)(=O)=O)cc1)c1ccc(Br)cc1
active: U251 CNS 8.33%
inactive: HCT-15 colon 94.7% | HT29 colon 44.7% | SNB-75 CNS 84.7% | SNB-19 CNS 63.9% | PC-3 prostate 44.9% | SK-MEL-5 melanoma 61.5% | UACC-62 melanoma 79% | LOX IMVI melanoma 63.3% | SK-MEL-28 melanoma 79.7% | SK-MEL-2 melanoma 80.4% | EKVX NSCLC 88.2% | SN12C renal 92.2% | UO-31 renal 78.3% | TK-10 renal 106% | ACHN renal 93.6% | CAKI-1 renal 79.8% | A498 renal 97.5% | CCRF-CEM leukemia 76.7% | MOLT-4 leukemia 55.3%

COc1cccc(/C(C)=N/NC(=O)CSc2nc3ccccc3c(=O)n2CCc2ccc(S(N)(=O)=O)cc2)c1
active: HT29 colon 2.6% | U251 CNS -55.4% | PC-3 prostate 7.25% | SK-MEL-5 melanoma 1.45%
inactive: HCT-15 colon 69.7% | SNB-75 CNS 42.1% | SNB-19 CNS 24.7% | UACC-62 melanoma 25.1% | LOX IMVI melanoma 26% | SK-MEL-28 melanoma 67.5% | SK-MEL-2 melanoma 30% | EKVX NSCLC 96.9% | SN12C renal 39.6% | UO-31 renal 98.9% | TK-10 renal 32.3% | ACHN renal 85% | CAKI-1 renal 70.5% | A498 renal 72.1% | CCRF-CEM leukemia 22.3% | MOLT-4 leukemia 14.4%

C=C(C)[C@@H]1CC[C@]2(C(=O)NS(=O)(=O)c3ccccc3)CC[C@]3(C)[C@H](CC[C@@H]4[C@@]5(C)CC[C@H](OC(=O)NS(=O)(=O)c6ccccc6)C(C)(C)[C@@H]5CC[C@]43C)[C@@H]12
inactive: HT29 colon 20.8% | SNB-75 CNS 45.3% | SNB-19 CNS 14.4% | U251 CNS 13% | EKVX NSCLC 27.5% | SN12C renal 13% | TK-10 renal 24% | ACHN renal 14.6% | CAKI-1 renal 24.8%
active: HCT-15 colon 5.41% | PC-3 prostate 7.83% | SK-MEL-5 melanoma -24.6% | UACC-62 melanoma -83.1% | LOX IMVI melanoma 4.7% | SK-MEL-28 melanoma -16.3% | SK-MEL-2 melanoma -6.1% | UO-31 renal 8.04% | A498 renal -2.66%

C=C(C)[C@@H]1CC[C@]2(C(=O)O)CC[C@]3(C)[C@H](CC[C@@H]4[C@@]5(C)C[C@@H](CC#Cc6ccc(C(C)=O)s6)[C@H](O)C(C)(C)[C@@H]5CC[C@]43C)[C@@H]12
inactive: HCT-15 colon 33.4% | HT29 colon 34.5% | SNB-75 CNS 71.1% | SNB-19 CNS 75.7% | U251 CNS 32.3% | PC-3 prostate 26% | SK-MEL-5 melanoma 43.3% | UACC-62 melanoma 52.3% | LOX IMVI melanoma 65% | SK-MEL-28 melanoma 76.5% | SK-MEL-2 melanoma 51.9% | EKVX NSCLC 53.2% | SN12C renal 68% | UO-31 renal 56.6% | TK-10 renal 49.6% | ACHN renal 47.9% | CAKI-1 renal 40.7% | CCRF-CEM leukemia 44.7% | MOLT-4 leukemia 32.5%
active: A498 renal -3.73%

Clc1cc2nc(-c3ccccc3)c(-c3ccccc3)nc2cc1Cl
inactive: HCT-15 colon 88.7% | HT29 colon 88.5% | SNB-75 CNS 87.9% | SNB-19 CNS 102% | U251 CNS 95.7% | PC-3 prostate 77.3% | SK-MEL-5 melanoma 89.4% | UACC-62 melanoma 84.7% | LOX IMVI melanoma 86.2% | SK-MEL-28 melanoma 101% | SK-MEL-2 melanoma 87.9% | EKVX NSCLC 82.6% | SN12C renal 90.4% | UO-31 renal 55.7% | TK-10 renal 123% | ACHN renal 93.7% | CAKI-1 renal 89.4% | A498 renal 82% | CCRF-CEM leukemia 88.2%

CCOC(=O)C1=C(C)NC(=S)NC1c1ccccc1 (stereo unspecified)
inactive: HCT-15 colon 104% | HT29 colon 110% | SNB-75 CNS 82.6% | SNB-19 CNS 104% | U251 CNS 105% | PC-3 prostate 115% | SK-MEL-5 melanoma 103% | UACC-62 melanoma 95.6% | LOX IMVI melanoma 101% | SK-MEL-28 melanoma 112% | SK-MEL-2 melanoma 113% | EKVX NSCLC 97.6% | SN12C renal 103% | UO-31 renal 76.4% | TK-10 renal 104% | ACHN renal 99.6% | CAKI-1 renal 87.5% | A498 renal 86.3% | CCRF-CEM leukemia 109%

C#CCNc1nc(NCCNC(=O)CCl)nc(N(C)CCCCc2ccccc2)n1
inactive: HCT-15 colon 92.4% | HT29 colon 109% | SNB-75 CNS 104% | SNB-19 CNS 99.3% | U251 CNS 98.6% | PC-3 prostate 107% | SK-MEL-5 melanoma 53.8% | UACC-62 melanoma 91.7% | SK-MEL-28 melanoma 104% | SK-MEL-2 melanoma 98.9% | EKVX NSCLC 102% | SN12C renal 77.1% | UO-31 renal 82.4% | TK-10 renal 97.7% | ACHN renal 100% | CAKI-1 renal 95.2% | A498 renal 99.2% | CCRF-CEM leukemia 23.8% | MOLT-4 leukemia 43.3%
active: LOX IMVI melanoma -12.5%

Cc1c(C(N)=O)sc2ncn(CC(=O)NN=C3CCCCC3)c(=O)c12
inactive: HCT-15 colon 109% | HT29 colon 90.5% | SNB-75 CNS 102% | SNB-19 CNS 104% | U251 CNS 99.5% | PC-3 prostate 122% | SK-MEL-5 melanoma 106% | UACC-62 melanoma 99.9% | LOX IMVI melanoma 103% | SK-MEL-28 melanoma 118% | EKVX NSCLC 96.6% | SN12C renal 96.3% | UO-31 renal 124% | TK-10 renal 106% | ACHN renal 109% | CAKI-1 renal 132% | A498 renal 111% | CCRF-CEM leukemia 113% | MOLT-4 leukemia 109%
active: SK-MEL-2 melanoma 5.33%

C[C@@H]1CC2C3CCC4=CC(=O)C=C[C@]4(C)[C@@]3(Cl)[C@@H](O)C[C@]2(C)[C@@]1(OC(=O)c1ccco1)C(=O)CCl (stereo partly specified)
inactive: HCT-15 colon 79.7% | HT29 colon 70.8% | SNB-75 CNS 86.3% | SNB-19 CNS 86% | U251 CNS 85% | PC-3 prostate 49.9% | SK-MEL-5 melanoma 55% | UACC-62 melanoma 42% | LOX IMVI melanoma 61.6% | SK-MEL-28 melanoma 88.9% | SK-MEL-2 melanoma 76.6% | EKVX NSCLC 61.5% | SN12C renal 35.4% | UO-31 renal 30.5% | TK-10 renal 95.6% | ACHN renal 82.4% | CAKI-1 renal 62.2% | A498 renal 99% | CCRF-CEM leukemia 30% | MOLT-4 leukemia 31.5%

Clc1cc(Cl)cc(-c2cnc3nonc3n2)c1
inactive: HCT-15 colon 64.4% | HT29 colon 92.8% | SNB-75 CNS 99% | SNB-19 CNS 93.4% | U251 CNS 106% | PC-3 prostate 90.9% | SK-MEL-5 melanoma 107% | UACC-62 melanoma 83.1% | LOX IMVI melanoma 95% | SK-MEL-28 melanoma 91.5% | SK-MEL-2 melanoma 98.5% | EKVX NSCLC 102% | SN12C renal 99.4% | UO-31 renal 62.3% | TK-10 renal 79.9% | ACHN renal 72.6% | CAKI-1 renal 93.5% | A498 renal 100% | CCRF-CEM leukemia 50.5% | MOLT-4 leukemia 92.9%

N/C(=C\C(=O)n1nc(-c2ccccc2)cc1N)c1ccccc1
inactive: HCT-15 colon 33.5% | HT29 colon 23.8% | SNB-75 CNS 29.9% | SNB-19 CNS 66.6% | U251 CNS 36.7% | PC-3 prostate 22.6% | SK-MEL-5 melanoma 32.2% | UACC-62 melanoma 36.9% | LOX IMVI melanoma 51.4% | SK-MEL-28 melanoma 42.2% | EKVX NSCLC 69.5% | SN12C renal 62.1% | UO-31 renal 38.2% | TK-10 renal 101% | ACHN renal 63.7% | CAKI-1 renal 65.3% | A498 renal 67.8% | CCRF-CEM leukemia 40.1% | MOLT-4 leukemia 43%
active: SK-MEL-2 melanoma -16.7%

c1cc(C2CCCCC2)ccc1-c1cnc2nonc2n1
inactive: SNB-75 CNS 26.6% | SNB-19 CNS 37.2% | U251 CNS 21.6% | PC-3 prostate 23.9% | SK-MEL-5 melanoma 22.6% | SK-MEL-28 melanoma 65.5% | EKVX NSCLC 37.3% | SN12C renal 19.5% | UO-31 renal 29% | TK-10 renal 15.6% | ACHN renal 34.6% | CAKI-1 renal 34.2%
active: HCT-15 colon 9.57% | HT29 colon 3.11% | UACC-62 melanoma 8.73% | LOX IMVI melanoma 2.13% | SK-MEL-2 melanoma 8.16% | A498 renal 9.62% | CCRF-CEM leukemia 3.66% | MOLT-4 leukemia -5.4%

CCOC(=O)C(Cc1ccccc1)n1c(O)c(/C=N/c2ncc(Cc3ccc(Cl)cc3Cl)s2)sc1=S (stereo unspecified)
active: HT29 colon -16.7% | U251 CNS 4.53% | PC-3 prostate -16.2% | SK-MEL-5 melanoma -3.04% | UACC-62 melanoma -0.818% | SK-MEL-2 melanoma -18.4% | SN12C renal 6.54% | UO-31 renal 3.67% | TK-10 renal 2.28% | ACHN renal 3.38% | A498 renal -27.3% | CCRF-CEM leukemia 2.77% | MOLT-4 leukemia -7.05%
inactive: HCT-15 colon 10.5% | SNB-75 CNS 22% | SNB-19 CNS 19.3% | LOX IMVI melanoma 21% | SK-MEL-28 melanoma 31.8% | EKVX NSCLC 10.8% | CAKI-1 renal 12.7%

O=C1CCCN1C(O)CCN(Cc1ccccc1)Cc1ccc(Cl)cc1 (stereo unspecified)
inactive: HCT-15 colon 125% | HT29 colon 98.4% | SNB-75 CNS 101% | SNB-19 CNS 104% | U251 CNS 102% | PC-3 prostate 95.1% | SK-MEL-5 melanoma 106% | UACC-62 melanoma 102% | LOX IMVI melanoma 97.2% | SK-MEL-28 melanoma 115% | SK-MEL-2 melanoma 101% | EKVX NSCLC 101% | SN12C renal 101% | UO-31 renal 84.9% | TK-10 renal 109% | ACHN renal 108% | CAKI-1 renal 97.3% | A498 renal 109% | CCRF-CEM leukemia 91.7% | MOLT-4 leukemia 89.9%
